Source: PubChem BioAssay AID2315 (National Center for Advancing Translational Sciences (NCATS), 2010)
The campaign covered roughly 290,000 compounds. About 27,000 (9.3%) were called active. This excerpt belongs to a sample that is enriched for actives. A number with no mark means an inactive call. Cut-off read from the data, not from the text of the source: active = inhibition mostly above about 28% (no sharp cut-off); inactive = mostly below about 43%.

Assay: A qHTS for Small Molecule Inhibitors of Shiga Toxin; note: 0% is about no effect
Details: Vero cells, Shiga toxin protein synthesis inhibition reporter; at 38.7 µM, active compounds read high

Structure (SMILES) | inhibition
O=C(Nc1nnc(CCc2ccccc2)s1)C1CCCO1 (centres undefined) | 39.5%
COc1ccccc1NC(=O)CCN1CCN(c2ccc(Cl)cc2)CC1 | -2.18%
CCOc1ccc(S(=O)(=O)N2CCN=C2Cc2ccccc2)cc1C | -2.53%
O=C(CNC(=O)c1ccccc1)Oc1ccc([N+](=O)[O-])cc1 | -10.1%
Cc1ccc(CC2(O)CCN(CCOc3ccc(O)cc3)CC2)cc1 | -5.63%
CC(=O)Nc1ccc(S(=O)(=O)N(C)CC(=O)NCCC2=CCCCC2)cc1 | -23.7%
O=C(Nc1ccncc1)c1cc2ccccc2o1 | 57.4% (active)
CN1CCN(c2ccc(S(=O)(=O)N3CCCCC3)cc2NC(=O)Cc2ccccc2F)CC1 | -8%
Cc1ccc(CN2CCC(n3nccc3NC(=O)CCCc3ccccc3)CC2)o1 | 21.2%
CS(=O)(=O)N1CCN(C(=O)Cc2ccccc2)CC1 | 8.45%
NNc1nc2c(Cl)cccc2s1 | 69.4% (active)
COc1cc(/C=N\NC(=O)CNC(=O)c2cccc([N+](=O)[O-])c2)ccc1O | -6.08%
O=C(CSc1nnnn1C1CCCC1)Nc1ccc2c(c1)OCCO2 | 129% (active)
O=c1[nH]c(SCc2ccccc2)nnc1-c1ccccc1 | 36.4% (active)
Cc1c(CN2CC[C@@H](N3CCN(c4ccccn4)CC3)[C@H](O)C2)[nH]c2ccc(F)cc12 | -5.39%
COc1cccc(C(=O)NNC(=O)/C=C/c2ccccc2)c1 | -15.7%
O=C(O)/C=C/c1ccc2c(c1)OCCO2 | -2.74%

Structure (SMILES) | inhibition
O=c1c(-c2cccc(Cl)c2)c[nH]n1-c1ccccc1 | 77.1% (active)
Cc1ccc(NC(=O)Nc2cccc(C(F)(F)F)c2)nc1 | 52.4%
CCN(CC)CCCSc1nc2ccccc2s1 | 47.9%
O=C(O)c1cc2c(cc1NC(=O)c1c(F)cccc1Cl)OCCCO2 | -14.4%
COc1cccc(/C=N/NC(=O)c2[nH]nc3c2CCc2ccccc2-3)c1O | 12.7%
COCCCNC(=O)/C(C#N)=C/c1c(N2CCCCCC2)nc2ccccn2c1=O | -3.53%
c1n[nH]c(NCc2ccc3c(c2)OCO3)n1 | -23.7%
COc1ccc2nc(SCc3ccccc3)nc(C)c2c1 | 70.1% (active)
Cc1cnc(C(=O)N2CCCC(N3CCN(c4ccccc4F)CC3)C2)cn1 (centres undefined) | -6.28%
O=C(COC(=O)c1cccs1)Nc1ccccc1Cl | 36.9% (active)
Cc1ccccc1CN1C(=O)c2ccccc2Sc2ccc(C(=O)NCCCN3CCOCC3)cc21 | -7.27%
COc1ccc([N+](=O)[O-])cc1N(CC(O)CN(CC(C)C)CC(C)C)S(=O)(=O)c1ccc(C)cc1 (centres undefined) | 12.3%
Cc1ccc(/C=N/NC(=S)NC2CCCCC2)o1 | 72.6% (active)
COc1cccc(CN2CCN(Cc3ccc4cccc(F)c4n3)CC2CCO)c1 (centres undefined) | 12.8%
Cc1nc(SCC(=O)NC2CCCC2)[nH]c(=O)c1C | -3%
Cc1cccc(N=Nc2c(C)[nH]n(-c3ccccc3)c2=O)c1 | -4.8%
COc1ccc(-c2n[nH]c(C)c2-c2ccccc2OC)c(O)c1 | 13.4%
